For eight molecules, growth results are on record in PubChem BioAssay (NCI).

About 83,000 compounds went through this panel and 20% of them were active in at least one assay; those are over-represented in the sample as a whole.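 Single-dose data. Exposure time 48 hours. Values below 10 considered active.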 A number with no mark means an inactive call. Active and inactive are the calls of the source.

What all share (assay): NCI-60 one-dose screen, 48 h (100 = growth as untreated, 0 = no growth, -100 = all killed)
Holding throughout (conditions): 10 µM unless noted

The test system of assay [1] is SK-MEL-2 melanoma.
Assay [2] deals with EKVX NSCLC.
The test system of assay [3] is SN12C renal.
Assay [4] concerns UO-31 renal.
In assay [5] the test system is TK-10 renal.
The test system of assay [6] is ACHN renal.
In assay [7] the test system is CAKI-1 renal.
Assay [8] has as its system A498 renal.
Assay [9] concerns CCRF-CEM leukemia.
In assay [10] the test system is MOLT-4 leukemia.
Assay [11] relates to SR leukemia.
Assay [12] has as its system RPMI-8226 leukemia.
For assay [13], the system named is OVCAR-8 ovarian.
Assay [14] has as its system OVCAR-5 ovarian.
In assay [15] the test system is OVCAR-4 ovarian.
Assay [16] concerns SK-OV-3 ovarian.
The test system of assay [17] is IGROV1 ovarian.
Assay [18] relates to OVCAR-3 ovarian.
The test system of assay [19] is HS 578T breast.
For assay [20], the system named is NCI/ADR-RES ovarian.

With `COc1cc(C2CC(c3ccc(C)cc3)=NN2C=O)ccc1Oc1nc2c(c(=O)n(C)c(=O)n2C)n1C` (stereo not given), the growth in assay [1] is 121%; in [2] it was 80.1%; in [3], 52.4%; in assay [4], 63.1%; in assay [5] it was 113%; in assay [6], 88.1%. Also, the growth was 79.2% in [7]; 76.9% in assay [8]; 83.8% in assay [9]; 67.2% in [10]; 85.7% in assay [11]; 72.1% in [12]. Moreover, the growth in [13] was 92.4%; in assay [14], 102%; in assay [15] it was 77.8%; in [16] it was 124%; in [17], 82.6%; in assay [18], 105%. The growth was 80.2% in assay [19] and 63% in assay [20].

With `COc1cc(C2CC(c3ccc(Cl)cc3)=NN2C(C)=O)ccc1Oc1ccnc2cc(Cl)ccc12` (stereo not given), the growth was 67.2% in [1]; 51.9% in [2]; 70.9% in assay [3]; 57.5% in assay [4]; 37.4% in assay [5]; 18.8% in [6]. Further, the growth was 26.1% in assay [7]; 69% in assay [8]; 87.1% in assay [9]; 97.4% in assay [10]; 76.4% in [11]; 87.3% in assay [12]. The growth was 26.8% in [13]; 81.2% in [14]; -23.8% (active) in assay [15]; 18.4% in [16]; 58.1% in assay [17]; 24% in [18]. Further, the growth in assay [19] was 38.8%; in assay [20] it was 53.2%.

Take `COc1cc(C2CC(c3ccc(C)cc3)=NN2C=O)ccc1Oc1ccnc2cc(Cl)ccc12` (stereo not given): the growth in [1] is 6.3% (active); in assay [2] it was 79.2%; in assay [3] it was 75.7%; in assay [4], 95.3%; in assay [5] it was 54.5%; in assay [6], 48.3%. In addition, the growth is 69.7% in [7]; 53.3% in [8]; 82.8% in assay [9]; 80.3% in assay [10]; 96.6% in [11]; 87.8% in [12]. Moreover, the growth was 60.3% in assay [13]; 98% in assay [14]; 95.8% in assay [15]; -15.4% (active) in assay [16]; 77.2% in assay [17]; 39.5% in assay [18]. In addition, the growth in assay [19] was 7.47% (active); in assay [20], 65.8%.

Consider `COc1cc(/C=C/c2cc(/C=C/c3ccc(O)c(OC)c3)n(C(=O)c3ccccc3Br)n2)ccc1O`, for which the growth in assay [1] was -0.325% (active); in assay [2] it was 30.6%; in assay [3] it was 14.2%; in assay [4] it was 23.9%; in assay [5], 65%; in assay [6], 25.1%. Also, the growth in assay [7] was -34.8% (active); in [8], 56.4%; in assay [9], 3.52% (active); in assay [10] it was -6.53% (active); in assay [11], -4.77% (active); in assay [12], 14.3%. Further, the growth in assay [13] was 27.7%; in assay [14], 84.5%; in [15] it was 49.8%; in assay [16], 16.6%; in assay [17], 25%; in [18] it was 12.6%. The growth in assay [19] is 3.59% (active); in [20], 28.1%.

Regarding `O=C(CSc1nnc(Cc2ccccc2Nc2c(Cl)cccc2Cl)n1-c1ccccc1)N1N=C(c2ccc3ccccc3c2)CC1c1ccc(Cl)cc1` (stereo not given), the growth was 103% in assay [1]; 93.5% in assay [2]; 96.6% in assay [3]; 80% in assay [4]; 95.5% in [5]; 109% in assay [6]. The growth was 92.7% in [7]; 102% in assay [8]; 113% in assay [9]; 98.4% in [10]; 97.2% in [11]; 95.6% in [12]. In addition, the growth is 107% in assay [13]; 99.8% in [14]; 88.7% in assay [15]; 93.8% in assay [16]; 89.5% in assay [17]; 104% in assay [18]. The growth is 111% in assay [19] and 101% in assay [20].

As for `CC(C)CCSc1nc(-c2ccc(F)cc2)c(C#N)c(N2CCN(C)CC2)n1`, the growth was 77.4% in assay [1]; 87.8% in assay [2]; 88.8% in assay [3]; 51.3% in assay [4]; 88.2% in assay [5]; 76.5% in [6]. The growth is 60.8% in assay [7]; 69.7% in [8]; 78.9% in assay [9]; 72.5% in assay [10]; 67.5% in assay [11]; 80% in assay [12]. For the same molecule, the growth is 83.2% in [13]; 91.3% in assay [14]; 96.7% in [15]; 87% in [16]; 95.2% in assay [17]; 93.9% in assay [18]. For the same molecule, the growth was 79.1% in assay [19] and 87.2% in [20].

`COc1ccc(-c2cc(-c3ccc(OC)cc3)c3sc(=O)[nH]c3n2)cc1`: the growth in assay [1] was 103%; in assay [2], 86.6%; in assay [3], 73.7%; in [4] it was 53.4%; in [5], 89.8%; in assay [6], 93.7%. The growth in assay [7] is 76.8%; in assay [8] it was -1.41% (active); in assay [9], 108%; in assay [10], 92.9%; in assay [11], 98.1%; in assay [12] it was 85.3%. The growth was 82.4% in assay [13]; 101% in assay [14]; 95.6% in assay [15]; 92.8% in assay [16]; 84.4% in [17]; 101% in [18]. The growth in [19] is 67.7%; in assay [20], 92.2%.

As to `O=C1SCN(Cc2ccccc2)CN1Cc1ccccc1`, the growth was 101% in assay [1]; 101% in assay [2]; 96.3% in assay [3]; 57.9% in [4]; 111% in [5]; 107% in assay [6]. Further, the growth in assay [7] is 95.9%; in [8], 78.2%; in assay [9], 61.3%; in assay [10], 71.8%; in assay [11], 8.82% (active); in assay [12], 43.7%. For the same molecule, the growth was 90.7% in assay [13]; 105% in [14]; 109% in [15]; 107% in assay [16]; 97.2% in assay [17]; 105% in assay [18]. The growth was 95.5% in [19] and 100% in assay [20].
